According to PubChem BioAssay (Tox21):
Several values for one entry are separate records, joined by “and”; a condition that tells them apart may be missing. Equal entries are not always repeated. Inconclusive results are not listed. Entries that show only a call come without a potency. Where a structure was tested more than once in an assay, its records may differ in their call. Activity calls are given as the source filed them. Unless noted, calls come from the whole dose curve; as a rule, active = well fitted curve in the direction sought with a large enough effect in the repeat runs; inconclusive = weak or mixed curves; inactive = no such curve, though single readings can be large; an effect the other way counts as inactive or inconclusive.

Tests used:
[1] = Caspase-3/7 induction in CHO-K1 cells by small molecules, qHTS cell viability counter screen (AID 1346979); note: nearly all actives have a fitted effect of over 35% in size; note: potency is the fitted concentration of half-maximal effect
How it was run: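 Seeding: 1,500 CHO-K1 cells/well. Rest: 5hr, 37C. Treatment: compounds in DMSO, 16hr. Read: CellTiter-Fluor, 1hr, fluorescence.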

[2] = Caspase-3/7 induction in CHO-K1 cells by small molecules, qHTS assay (AID 1346980); note: nearly all actives have a fitted effect of over 15% in size
How it was run: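 Wild-type CHO-K1 cells exposed to compounds for 17hr at 37 C, 5% CO2. Caspase-3/7 activity then measured by Caspase-Glo 3/7 luminescence after 30min at room temperature.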

[3] = Caspase-3/7 induction in HepG2 cells by small molecules, qHTS cell viability counter screen (AID 1346981); note: series mostly up to about 92 µM; nearly all actives have a fitted effect of over 30% in size
How it was run: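 Counter screen for cytotoxicity: HepG2 exposed 16 hr to compounds, then CellTiter-Fluor viability signal (fluorescence, 1 hr reagent incubation).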

[4] = target: Nuclear receptor subfamily 1 group I member 2 (Homo sapiens) (UniProt O75469); test: Human pregnane X receptor (PXR) small molecule agonists, qHTS assay (AID 1346982); note: nearly all actives have a fitted effect of over 35% in size; note: potency is the fitted concentration of half-maximal effect
How it was run: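 Luminescence (ONE-Glo, 30 min RT) after 24 hr compound exposure of PXR-Luc HepG2 cells; cells rested 5 hr post-plating in 5% charcoal-stripped FBS medium.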

[5] = target: Cytochrome P450 2D6 (Homo sapiens) (UniProt P10635); test: Cytochrome P450 Family 2 Subfamily D Member 6 (CYP2D6) small molecule antagonists: luciferase reporter qHTS assay (AID 1671196); note: nearly all actives have a fitted effect of over 50% in size; note: potency is the fitted concentration of half-maximal effect
How it was run: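 Inhibition of CYP2D6 was gauged by loss of luminescence, since light produced tracks the luciferin generated from a proluciferin substrate. A 10 min room-temperature preincubation preceded 1 h NADPH-supported turnover.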

[6] = target: Cytochrome P450 2C19 (Homo sapiens) (UniProt P33261); test: Cytochrome P450 Family 2 Subfamily C Member 19 (CYP2C19) small molecule antagonists: luciferase reporter qHTS assay (AID 1671197); note: nearly all actives have a fitted effect of over 65% in size; note: potency is the fitted concentration of half-maximal effect
How it was run: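 P450-Glo CYP2C19 system: enzyme-substrate mix with compound 10 min at room temperature, then NADPH regeneration solution, 1 h at 37C. Proluciferin-to-luciferin conversion detected by luminescence after 20 min with detection reagent; ketoconazole as positive control.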

[7] = target: Cytochrome P450 2C9 (Homo sapiens) (UniProt P11712); test: Cytochrome P450 Family 2 Subfamily C Member 9 (CYP2C9) small molecule antagonists: luciferase reporter qHTS assay (AID 1671198); note: nearly all actives have a fitted effect of over 50% in size; note: potency is the fitted concentration of half-maximal effect
How it was run: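 P450-Glo proluciferin substrate with CYP2C9 enzyme; 10 min RT preincubation, then NADPH regeneration 1 h at 37C; luciferin detection reagent 20 min RT, luminescence in relative luminescence units.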

[8] = target: Voltage-gated inwardly rectifying potassium channel KCNH2 (Homo sapiens) (UniProt Q12809); test: Human Ether-a-go-go-Related Gene (hERG) channel small molecule antagonists: fluorescence cell-based qHTS assay (AID 1671200); note: nearly all actives have a fitted effect of over 50% in size; note: potency is the fitted concentration of half-maximal effect
How it was run: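 First, 1000 cells per well are seeded and cultured overnight at 37 C. Next, FluxOR II dye is loaded for 1 h at room temperature, protected from light. After 10 more minutes, stimulus is added and fluorescence is read.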

[9] = target: Cytochrome P450 3A4 (Homo sapiens) (UniProt P08684); test: Cytochrome P450 Family 3 Subfamily A Member 4 (CYP3A4) small molecule antagonists: luciferase reporter qHTS assay (AID 1671201); note: nearly all actives have a fitted effect of over 50% in size; note: potency is the fitted concentration of half-maximal effect
How it was run: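 Enzyme and proluciferin substrate are mixed with test chemicals for 10 min, then NADPH regeneration system drives turnover for 1 h at room temperature. A detection reagent halts the reaction; luminescence after 20 min gives relative activity.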

[10] = target: Cytochrome P450 1A2 (Homo sapiens) (UniProt P05177); test: Cytochrome P450 Family 1 Subfamily A Member 2 (CYP1A2) small molecule antagonists: luciferase reporter qHTS assay (AID 1671199)
How it was run: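 Signal from luciferin formed by CYP1A2 from a proluciferin substrate is read as luminescence, expressed in relative luminescence units. Compounds sit with enzyme 10 min, NADPH-driven reaction runs 1 h, all at room temperature.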

[11] = target: Acetylcholinesterase (Homo sapiens) (UniProt P22303); test: Acetylcholinesterase (AChE) small molecule antagonists: colormetric cell-based qHTS assay (AID 1347395; calls by dose curve; note: nearly all actives have a fitted effect of over 30% in size; note: potency is the fitted concentration of half-maximal effect)
How it was run: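 Quantitative HTS in attached SH-SY5Y cells: 30 min compound exposure, then 90 min with acetylthiocholine and DTNB at 37 C; colour from thiocholine reports AChE activity.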

[12] = target: Acetylcholinesterase (Homo sapiens) (UniProt P22303); test: Acetylcholinesterase (AChE) small molecule antagonists: fluorescence cell-based qHTS assay (AID 1347398; calls by dose curve; note: nearly all actives have a fitted effect of over 50% in size); settings: Potency: AChE activity
How it was run: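 SH-SY5Y cells (2000/well), attached overnight, incubated with compound 30 min at 37 C. Acetylthiocholine plus Thiolite Green then added for 40 min at room temperature. Thiocholine fluorescence (Ex/Em 490/520 nm) reports cellular AChE activity.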

[13] = target: Acetylcholinesterase (Homo sapiens) (UniProt P22303); test: Acetylcholinesterase (AChE) small molecule antagonists: enzyme-based qHTS assay with human liver microsomes (AID 1347399; calls by dose curve; note: nearly all actives have a fitted effect of over 60% in size); settings: Potency: qHTS inhibition
How it was run: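 Recombinant human AChE (50 mU/mL in the enzyme mix) and human liver microsomes (0.25 mg/mL final) were preincubated with compound and NADPH (0.25 mg/mL final) for 30 min at 37 C. Acetylthiocholine/DTNB was then added; thiocholine was read colorimetrically after 10 min at room temperature.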

[14] = target: Nuclear receptor subfamily 1 group I member 2 (Rattus norvegicus) (UniProt Q9R1A7); test: Rat pregnane X receptor (rPXR) activation by small molecules, qHTS assay (AID 1346983); settings: rPXR luciferase reporter cells, One-Glo luminescence, 24 h; stronger effect = higher value; note: nearly all actives have a fitted effect of over 20% in size
How it was run: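 Cell-based rPXR activation assay: rPXR cells, 2,000 per well, rested 5hr at 37 C, then exposed to compounds in DMSO for 24 hr at 37 C. Luciferase activity read by One-Glo luminescence after 30 min at room temperature.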

Acetylcholinesterase (Homo sapiens), sequence (P22303 whole entry, looked up): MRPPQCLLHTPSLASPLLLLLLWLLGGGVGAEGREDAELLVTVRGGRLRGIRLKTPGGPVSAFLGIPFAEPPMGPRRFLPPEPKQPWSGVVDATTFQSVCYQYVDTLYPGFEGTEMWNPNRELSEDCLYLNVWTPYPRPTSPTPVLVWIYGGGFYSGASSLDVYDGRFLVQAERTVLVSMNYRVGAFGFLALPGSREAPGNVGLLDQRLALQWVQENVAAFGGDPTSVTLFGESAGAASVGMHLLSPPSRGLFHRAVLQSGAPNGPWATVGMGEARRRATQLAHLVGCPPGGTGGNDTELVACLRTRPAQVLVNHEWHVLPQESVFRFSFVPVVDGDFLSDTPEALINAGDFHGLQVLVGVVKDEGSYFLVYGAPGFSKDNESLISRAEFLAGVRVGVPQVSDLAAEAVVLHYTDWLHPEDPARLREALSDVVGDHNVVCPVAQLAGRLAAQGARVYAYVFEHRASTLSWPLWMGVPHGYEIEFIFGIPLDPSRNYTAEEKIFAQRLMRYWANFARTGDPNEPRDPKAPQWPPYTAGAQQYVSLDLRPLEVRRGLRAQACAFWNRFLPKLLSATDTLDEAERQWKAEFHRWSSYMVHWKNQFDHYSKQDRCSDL
Cytochrome P450 2C9 (Homo sapiens), sequence (P11712 whole entry, looked up): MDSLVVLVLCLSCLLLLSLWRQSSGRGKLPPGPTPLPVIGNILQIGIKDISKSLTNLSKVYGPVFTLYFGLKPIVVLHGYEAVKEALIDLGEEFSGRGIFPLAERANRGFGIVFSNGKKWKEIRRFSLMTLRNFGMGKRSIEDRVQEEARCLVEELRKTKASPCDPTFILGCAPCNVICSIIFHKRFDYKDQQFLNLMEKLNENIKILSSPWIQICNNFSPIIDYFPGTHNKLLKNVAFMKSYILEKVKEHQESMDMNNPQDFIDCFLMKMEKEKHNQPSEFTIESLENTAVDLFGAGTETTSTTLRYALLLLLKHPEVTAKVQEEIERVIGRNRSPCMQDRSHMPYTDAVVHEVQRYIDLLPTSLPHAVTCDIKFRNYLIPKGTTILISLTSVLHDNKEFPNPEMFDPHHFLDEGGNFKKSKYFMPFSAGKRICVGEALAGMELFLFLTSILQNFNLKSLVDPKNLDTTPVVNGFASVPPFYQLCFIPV
Cytochrome P450 2D6 (Homo sapiens), sequence (P10635 whole entry, looked up): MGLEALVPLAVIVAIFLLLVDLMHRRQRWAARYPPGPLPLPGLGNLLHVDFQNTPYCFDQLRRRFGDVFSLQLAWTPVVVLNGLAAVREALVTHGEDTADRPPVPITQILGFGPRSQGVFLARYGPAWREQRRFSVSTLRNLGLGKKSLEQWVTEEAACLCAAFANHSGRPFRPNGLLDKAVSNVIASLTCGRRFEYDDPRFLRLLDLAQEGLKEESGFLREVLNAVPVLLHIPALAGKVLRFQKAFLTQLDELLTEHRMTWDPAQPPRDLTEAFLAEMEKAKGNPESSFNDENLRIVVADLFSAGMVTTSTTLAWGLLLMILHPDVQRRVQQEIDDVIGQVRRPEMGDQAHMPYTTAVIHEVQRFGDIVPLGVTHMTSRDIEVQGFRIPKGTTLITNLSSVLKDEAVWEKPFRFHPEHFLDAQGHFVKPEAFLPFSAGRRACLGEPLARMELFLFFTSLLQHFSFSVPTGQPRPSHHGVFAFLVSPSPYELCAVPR
Cytochrome P450 1A2 (Homo sapiens), sequence (P05177 whole entry, looked up): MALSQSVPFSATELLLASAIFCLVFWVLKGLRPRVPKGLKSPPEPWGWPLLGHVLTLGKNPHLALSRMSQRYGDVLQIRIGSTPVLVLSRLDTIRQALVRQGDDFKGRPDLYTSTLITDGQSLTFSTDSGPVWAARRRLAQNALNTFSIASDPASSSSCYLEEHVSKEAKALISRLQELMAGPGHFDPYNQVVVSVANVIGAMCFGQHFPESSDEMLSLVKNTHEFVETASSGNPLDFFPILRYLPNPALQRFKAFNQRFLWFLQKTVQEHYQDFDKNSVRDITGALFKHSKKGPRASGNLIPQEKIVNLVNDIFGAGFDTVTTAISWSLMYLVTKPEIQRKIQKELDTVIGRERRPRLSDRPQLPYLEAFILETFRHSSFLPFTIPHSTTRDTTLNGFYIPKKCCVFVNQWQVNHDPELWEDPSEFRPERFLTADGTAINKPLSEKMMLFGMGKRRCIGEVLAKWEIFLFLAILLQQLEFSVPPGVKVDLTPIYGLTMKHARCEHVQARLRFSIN
Cytochrome P450 3A4 (Homo sapiens), sequence (P08684 whole entry, looked up): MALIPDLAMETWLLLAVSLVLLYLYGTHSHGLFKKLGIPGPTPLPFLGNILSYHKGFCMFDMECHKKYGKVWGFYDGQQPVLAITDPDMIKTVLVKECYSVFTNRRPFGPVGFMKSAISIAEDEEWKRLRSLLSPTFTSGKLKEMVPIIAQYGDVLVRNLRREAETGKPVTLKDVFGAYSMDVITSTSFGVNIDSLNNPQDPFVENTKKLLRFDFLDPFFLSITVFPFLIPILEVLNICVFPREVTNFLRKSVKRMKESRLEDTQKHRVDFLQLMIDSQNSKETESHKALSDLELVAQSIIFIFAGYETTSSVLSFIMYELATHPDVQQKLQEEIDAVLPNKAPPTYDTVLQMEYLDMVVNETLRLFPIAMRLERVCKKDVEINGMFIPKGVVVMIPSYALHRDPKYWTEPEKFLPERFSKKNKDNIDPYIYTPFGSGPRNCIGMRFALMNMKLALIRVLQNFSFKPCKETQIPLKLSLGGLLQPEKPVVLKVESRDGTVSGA
Nuclear receptor subfamily 1 group I member 2 (Homo sapiens), sequence (O75469 whole entry, looked up): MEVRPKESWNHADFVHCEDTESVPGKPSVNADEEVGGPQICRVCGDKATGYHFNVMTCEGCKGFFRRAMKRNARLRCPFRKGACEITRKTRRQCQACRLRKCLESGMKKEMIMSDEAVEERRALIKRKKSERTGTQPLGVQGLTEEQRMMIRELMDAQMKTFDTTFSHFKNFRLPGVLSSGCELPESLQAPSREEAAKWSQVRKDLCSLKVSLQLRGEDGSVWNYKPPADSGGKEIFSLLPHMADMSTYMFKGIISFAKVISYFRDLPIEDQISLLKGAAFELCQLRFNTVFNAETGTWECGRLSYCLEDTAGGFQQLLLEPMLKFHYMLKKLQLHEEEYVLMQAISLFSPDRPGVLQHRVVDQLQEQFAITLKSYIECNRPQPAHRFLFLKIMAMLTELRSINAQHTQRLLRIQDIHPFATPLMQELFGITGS
Voltage-gated inwardly rectifying potassium channel KCNH2 (Homo sapiens), sequence (Q12809 whole entry, looked up): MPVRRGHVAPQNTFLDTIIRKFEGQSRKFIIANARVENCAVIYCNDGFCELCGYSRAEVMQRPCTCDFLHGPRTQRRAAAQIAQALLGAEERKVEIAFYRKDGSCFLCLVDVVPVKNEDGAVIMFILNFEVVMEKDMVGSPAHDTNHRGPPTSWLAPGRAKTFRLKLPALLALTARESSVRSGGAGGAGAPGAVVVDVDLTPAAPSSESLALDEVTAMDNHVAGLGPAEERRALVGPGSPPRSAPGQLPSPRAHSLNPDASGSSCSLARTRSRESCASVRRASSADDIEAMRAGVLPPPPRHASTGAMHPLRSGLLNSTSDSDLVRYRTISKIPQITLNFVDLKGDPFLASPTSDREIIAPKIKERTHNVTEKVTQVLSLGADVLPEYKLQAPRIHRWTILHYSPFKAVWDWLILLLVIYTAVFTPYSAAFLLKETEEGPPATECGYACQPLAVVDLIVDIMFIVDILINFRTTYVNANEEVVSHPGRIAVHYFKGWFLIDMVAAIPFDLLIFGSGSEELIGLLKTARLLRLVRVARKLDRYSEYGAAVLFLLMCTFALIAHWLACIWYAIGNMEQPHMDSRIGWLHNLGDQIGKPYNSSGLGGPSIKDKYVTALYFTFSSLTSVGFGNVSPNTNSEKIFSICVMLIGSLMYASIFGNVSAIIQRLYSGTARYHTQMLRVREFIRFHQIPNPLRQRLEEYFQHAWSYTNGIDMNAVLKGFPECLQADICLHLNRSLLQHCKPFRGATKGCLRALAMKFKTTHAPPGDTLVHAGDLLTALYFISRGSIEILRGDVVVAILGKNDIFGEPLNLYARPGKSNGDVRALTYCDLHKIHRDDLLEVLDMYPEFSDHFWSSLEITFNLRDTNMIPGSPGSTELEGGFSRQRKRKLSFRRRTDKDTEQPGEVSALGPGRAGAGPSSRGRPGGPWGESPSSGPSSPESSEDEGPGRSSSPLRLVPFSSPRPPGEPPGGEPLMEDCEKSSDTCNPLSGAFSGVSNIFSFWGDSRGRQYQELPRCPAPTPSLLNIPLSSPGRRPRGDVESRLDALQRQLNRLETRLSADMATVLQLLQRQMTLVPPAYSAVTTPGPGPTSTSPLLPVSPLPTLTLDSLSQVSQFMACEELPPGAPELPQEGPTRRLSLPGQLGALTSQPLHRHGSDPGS
Cytochrome P450 2C19 (Homo sapiens), sequence (P33261 whole entry, looked up): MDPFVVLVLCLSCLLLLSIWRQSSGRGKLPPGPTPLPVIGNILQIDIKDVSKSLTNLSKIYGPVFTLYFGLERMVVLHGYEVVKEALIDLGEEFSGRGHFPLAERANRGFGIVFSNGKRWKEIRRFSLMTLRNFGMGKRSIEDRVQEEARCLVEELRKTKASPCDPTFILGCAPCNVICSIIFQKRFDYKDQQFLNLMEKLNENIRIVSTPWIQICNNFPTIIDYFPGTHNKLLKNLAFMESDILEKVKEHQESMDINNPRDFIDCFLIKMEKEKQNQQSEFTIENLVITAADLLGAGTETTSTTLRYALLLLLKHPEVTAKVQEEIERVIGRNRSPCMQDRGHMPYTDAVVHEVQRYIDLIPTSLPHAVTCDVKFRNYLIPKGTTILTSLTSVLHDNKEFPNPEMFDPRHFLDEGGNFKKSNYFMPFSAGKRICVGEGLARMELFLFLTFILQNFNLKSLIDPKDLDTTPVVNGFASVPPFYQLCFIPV

SMILES	Potency [1]	Potency [2]	Potency [3]	Potency [4]	Potency [5]	Potency [6]	Potency [7]	Potency [8]	Potency [9]	Potency [10]	Potency [11]	Potency [12]	Potency [13]	max activation [14]
CCCCCCCCn1cc[n+](C)c1	54.1 µM (active) and 49 µM (active) and 55 µM (active)	inactive	inactive	13.6 µM (active) and 21.7 µM (active) and 17.4 µM (active)	5.68 µM (active) [middle of 4 runs]	39.9 µM (active) and inactive	inactive	17.3 µM (active) and 21.9 µM (active) and 22.1 µM (active)	inactive	–	–	–	–	–
COc1ccccc1N	inactive	inactive	inactive	inactive	17.8 µM (active) and 35.7 µM (active) and 12.6 µM (active)	–	inactive	inactive	22.4 µM (active) and inactive and 28.3 µM (active)	39.9 µM (active) and 32.3 µM (active) and 35.6 µM (active)	–	–	–	–
CC[N+]1(C)CCCC1	inactive	inactive	inactive	inactive	6.3 nM (active) and inactive	inactive and 31.8 µM (active)	inactive	inactive and 21.9 µM (active)	inactive	–	inactive and 22.4 µM (active)	inactive	inactive	–
O=c1nc(O)n(Cl)c(=O)n1Cl	inactive	inactive	inactive	inactive	inactive and 1.26 µM (active)	inactive	inactive	inactive	inactive	–	inactive	inactive	inactive	–
O=C(O)c1nc(Cl)ccc1Cl	inactive	inactive	inactive	inactive	inactive	inactive	inactive	inactive	inactive	–	inactive	inactive	inactive	–
Oc1cccc2cccnc12	–	inactive	inactive	–	–	–	–	inactive	–	–	–	–	–	-0.611% (inactive)
N#CS	inactive	inactive	inactive	–	–	–	–	inactive	–	–	–	–	–	–
O=[N+]([O-])O	inactive	inactive	inactive	–	–	–	–	inactive	–	–	–	–	–	–
O=C(O)CC(O)(CC(=O)O)C(=O)O	inactive	inactive	inactive	–	inactive	–	–	inactive	–	–	–	–	–	–
Nc1ccccc1	inactive	inactive	inactive	inactive	inactive and 64.5 µM (active)	30.9 µM (active) and 36.3 µM (active) and inactive	inactive and 40.7 µM (active)	inactive	inactive	–	–	–	–	–
